This note sets out measurements from PubChem BioAssay (EPA / NIEHS).

The structures appear in SMILES notation. Results filed as inconclusive are left out. Active and inactive are the calls of the source. How the source made its calls: active means hit-call score of the fitted dose curve at least 0.9, where 1 is the maximum; inconclusive means response in the unintended direction; inactive means score below 0.9.

For assay [1], the target named is guinea pig Leukotriene D4 Receptor (LTD4), CYSLTR1 (gene 100135514) (UniProt Q2NNR5). The assay is described as follows: NVS_GPCR_gLTD4: NovaScreen (NVS) G Protein-Coupled Receptor Assay for guinea pig Leukotriene D4 Receptor (LTD4) (AID 2283248). In short, it runs like this:
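Radioligand displacement on guinea pig lung membranes, 1 h incubation, filtration and scintillation counting; DMSO as negative control. Duplicate 25 uM primary screen, then singleton concentration-response up to 50 uM.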

Assay [2] addresses human Serotonin, 5-Hydroxytryptamine Receptor 5A (5HT5A), HTR5A (gene 3361) (UniProt P47898). The assay is described as follows: NVS_GPCR_h5HT5A: NovaScreen (NVS) G Protein-Coupled Receptor Assay for human Serotonin, 5-Hydroxytryptamine Receptor 5A (5HT5A) (AID 2283251). In outline: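 Cell-free radioligand displacement binding on HEK293-derived membrane protein, 1 h incubation, filter-based scintillation counting. Primary screen in duplicate at 25 uM, actives followed in concentration series; loss of signal fitted versus DMSO.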

The target of assay [3] is human Serotonin, 5-Hydroxytryptamine Receptor 6 (5HT6), HTR6 (gene 3362) (UniProt P50406). As to the kind of experiment: NVS_GPCR_h5HT6: NovaScreen (NVS) G Protein-Coupled Receptor Assay for human Serotonin, 5-Hydroxytryptamine Receptor 6 (5HT6) (AID 2283253). In outline: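 Radioligand binding to 5HT6 in HEK293-derived membranes, cell-free, 1 h after dosing; bound ligand measured by filter-based scintillation counting. Primary screen in duplicate at 25 uM; actives retested in concentration series.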
Sequence of human Serotonin, 5-Hydroxytryptamine Receptor 6 (5HT6), HTR6 (gene 3362) (P50406 whole entry, looked up): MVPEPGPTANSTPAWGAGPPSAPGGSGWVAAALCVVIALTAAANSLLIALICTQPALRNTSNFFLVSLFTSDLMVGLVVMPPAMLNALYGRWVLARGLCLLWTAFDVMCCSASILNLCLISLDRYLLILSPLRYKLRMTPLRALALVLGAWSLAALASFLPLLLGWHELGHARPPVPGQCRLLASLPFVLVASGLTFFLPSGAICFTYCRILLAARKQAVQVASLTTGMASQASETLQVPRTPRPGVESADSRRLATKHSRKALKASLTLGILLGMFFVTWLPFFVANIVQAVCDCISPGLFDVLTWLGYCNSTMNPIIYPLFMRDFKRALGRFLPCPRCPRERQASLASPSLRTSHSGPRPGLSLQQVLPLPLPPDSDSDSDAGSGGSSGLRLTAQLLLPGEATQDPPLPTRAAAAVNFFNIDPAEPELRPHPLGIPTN

Assay [4] has as its target human Adenosine A1 Receptor (AdoRA1), ADORA1 (gene 134) (UniProt P30542). The assay is described as follows: NVS_GPCR_hAdoRA1: NovaScreen (NVS) G Protein-Coupled Receptor Assay for human Adenosine A1 Receptor (AdoRA1) (AID 2283254). In outline:
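Membranes from human cortical tissue were incubated with radioligand and test chemical for 1 hour, then filtered and counted. Activity was taken as signal loss relative to DMSO, screened at 25 uM in duplicate before concentration-response follow-up.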

In assay [5] the target is human Serotonin, 5-Hydroxytryptamine Receptor 7 (5HT7), HTR7 (gene 3363) (UniProt P34969). The assay is described as follows: NVS_GPCR_h5HT7: NovaScreen (NVS) G Protein-Coupled Receptor Assay for human Serotonin, 5-Hydroxytryptamine Receptor 7 (5HT7) (AID 2283255).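 Further: hits reduce specific radioligand binding relative to DMSO.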 In short, it runs like this: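 Radioligand displacement on membranes from CHO cells expressing human 5HT7, 1 h incubation, filter-based scintillation counting. Primary screen used a single 25 uM concentration in duplicate; actives were followed up in concentration series.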
Sequence of human Serotonin, 5-Hydroxytryptamine Receptor 7 (5HT7), HTR7 (gene 3363) (P34969 whole entry, looked up): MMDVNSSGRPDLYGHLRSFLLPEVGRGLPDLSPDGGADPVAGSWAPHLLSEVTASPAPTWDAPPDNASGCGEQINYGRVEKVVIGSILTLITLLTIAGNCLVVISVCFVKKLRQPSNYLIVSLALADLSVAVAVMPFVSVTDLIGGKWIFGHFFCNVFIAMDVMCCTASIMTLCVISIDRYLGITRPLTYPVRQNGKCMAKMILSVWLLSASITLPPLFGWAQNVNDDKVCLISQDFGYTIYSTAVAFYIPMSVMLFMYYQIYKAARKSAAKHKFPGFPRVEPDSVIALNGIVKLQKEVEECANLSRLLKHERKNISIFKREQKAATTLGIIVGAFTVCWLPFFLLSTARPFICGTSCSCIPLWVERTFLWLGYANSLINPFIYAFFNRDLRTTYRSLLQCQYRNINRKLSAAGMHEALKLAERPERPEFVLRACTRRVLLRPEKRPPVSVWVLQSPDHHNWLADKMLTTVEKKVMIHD

Assay [6] addresses human Adenosine A2a Receptor (AdoRA2a), ADORA2A (gene 135) (UniProt P29274). As to the kind of experiment: NVS_GPCR_hAdoRA2a: NovaScreen (NVS) G Protein-Coupled Receptor Assay for human Adenosine A2a Receptor (AdoRA2a) (AID 2283256). In short, it runs like this:
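Cell-free radioligand binding on membranes from HEK293 expressing the receptor; competitive displacement read 1.5 h after dosing by filter-based scintillation counting. Primary screen in duplicate at 25 uM; actives followed in concentration series, with DMSO as baseline.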

In assay [7] the test system is bovine Angiotensin II Receptor Type 2 (AT2), gene 407157. The assay is described as follows: NVS_GPCR_bAT2: NovaScreen (NVS) G Protein-Coupled Receptor Assay for bovine Angiotensin II Receptor Type 2 (AT2) (AID 2283240). In short, it runs like this:
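Radioligand displacement on bovine cerebellar membranes, 1 hour incubation, filter-based scintillation counting; loss of signal vs DMSO. Duplicate single-point screen at 25 uM, then concentration-response to 50 uM maximum.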

Assay [8] has as its system guinea pig Leukotriene B4 Receptor (LTB4), gene 100379538. As to the kind of experiment: NVS_GPCR_gLTB4: NovaScreen (NVS) G Protein-Coupled Receptor Assay for guinea pig Leukotriene B4 Receptor (LTB4) (AID 2283247). In short, it runs like this: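 Radioligand displacement on guinea pig spleen membranes, filter-based scintillation counting 2 h after dosing. Primary duplicate single point at 25 uM; hits over threshold (e.g. 30% inhibition) run in concentration-response up to 50 uM, DMSO baseline.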

Assay [9] in a line: NVS_GPCR_bNPY_NonSelective: NovaScreen (NVS) G Protein-Coupled Receptor Assay for bovine Neuropeptide Y (NPY) Receptor, Non-selective Binding (AID 2283245). In outline:
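Bovine hippocampal membranes incubated 1 hour with radioligand and test chemical. Bound ligand measured by filter-based scintillation counting. Single-concentration screen at 25 uM in duplicate, then concentration-response up to 50 uM.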

Assay [10] deals with human Serotonin, 5-Hydroxytryptamine Receptor 2A (5HT2A), HTR2A (gene 3356) (UniProt P28223). As to the kind of experiment: NVS_GPCR_h5HT2A: NovaScreen (NVS) G Protein-Coupled Receptor Assay for human Serotonin, 5-Hydroxytryptamine Receptor 2A (5HT2A) (AID 2283249). In outline:
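Human cortex membranes, cell-free radioligand binding; filter-based scintillation read 1.5 h after dosing. Duplicate screen at 25 uM first; displacement of specific binding (loss of signal) versus DMSO.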

Assay [11] relates to guinea pig Muscarinic, Peripheral (Mperiperal) Receptor, Non-selective Binding, gene 100379235. As to the kind of experiment: NVS_GPCR_gMPeripheral_NonSelective: NovaScreen (NVS) G Protein-Coupled Receptor Assay for guinea pig Muscarinic, Peripheral (Mperiperal) Receptor, Non-selective Binding (AID 2283250). In short, it runs like this:
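Guinea pig bladder membranes, radioligand binding read 1 h after dosing by filter scintillation counting; loss of signal vs DMSO. Primary duplicate screen at 25 uM, then concentration-response up to 50 uM.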

For assay [12], the target named is guinea pig Opioid, Kappa 1 Receptor (OpiateK), OPRK1 (gene 100135587) (UniProt P41144). As to the kind of experiment: NVS_GPCR_gOpiateK: NovaScreen (NVS) G Protein-Coupled Receptor Assay for guinea pig Opioid, Kappa 1 Receptor (OpiateK) (AID 2283252).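 Further: radioligand displacement from kappa opioid receptor in guinea pig cerebellar membranes; active means reduced radioligand binding relative to DMSO.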 In outline:
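Guinea pig cerebellar membranes, radioligand displacement with filter-based scintillation counting, 2 h after dosing. Primary screen single concentration 25 uM in duplicate; actives retested in concentration series; loss of binding fitted versus DMSO.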

Assay [13] concerns bovine Histamine 1 Receptor (H1), gene 281231. The assay is described as follows: NVS_GPCR_bH1: NovaScreen (NVS) G Protein-Coupled Receptor Assay for bovine Histamine 1 Receptor (H1) (AID 2283246). In outline: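 Radioligand displacement on bovine cerebellar membranes, 1 h after dosing, filter-based scintillation read-out; loss of signal vs DMSO. Duplicate single-concentration screen at 25 uM, then concentration-response up to 50 uM for hits.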

The target of assay [14] is Adenosine receptor A1 (Bos taurus) (UniProt P28190). As to the kind of experiment: NVS_GPCR_bAdoR_NonSelective: NovaScreen (NVS) G Protein-Coupled Receptor Assay for bovine Adenosine Receptor (AdoR), Non-selective Binding (AID 2283244). In short, it runs like this: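 Bovine striatal membranes, radioligand displacement binding, 1 h after dosing, filter-based scintillation counting. Screened in duplicate at 25 uM, then concentration-response up to 50 uM; loss of specific binding relative to DMSO.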
Sequence of Adenosine receptor A1 (Bos taurus) (P28190 whole entry, looked up): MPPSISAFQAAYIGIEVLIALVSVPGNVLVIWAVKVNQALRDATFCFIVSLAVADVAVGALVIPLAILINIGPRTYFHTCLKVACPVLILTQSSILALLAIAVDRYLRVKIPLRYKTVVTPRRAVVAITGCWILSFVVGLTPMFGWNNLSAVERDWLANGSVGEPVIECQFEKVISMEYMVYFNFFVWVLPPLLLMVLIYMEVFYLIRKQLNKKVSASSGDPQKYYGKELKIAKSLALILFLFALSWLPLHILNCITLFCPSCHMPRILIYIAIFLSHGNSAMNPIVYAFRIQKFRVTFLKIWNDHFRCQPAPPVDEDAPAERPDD

The target in assay [15] is bovine Dopamine Receptor (DR), Non-selective Binding, DRD1 (gene 281125) (UniProt Q95136). As to the kind of experiment: NVS_GPCR_bDR_NonSelective: NovaScreen (NVS) G Protein-Coupled Receptor Assay for bovine Dopamine Receptor (DR), Non-selective Binding (AID 2283241). In short, it runs like this: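 Bovine striatal membranes; radioligand displacement read by filtration and scintillation counting 1 h after dosing, loss of signal vs DMSO. Screened in duplicate at 25 uM, then concentration-response for hits.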
Sequence of bovine Dopamine Receptor (DR), Non-selective Binding, DRD1 (gene 281125) (Q95136 whole entry, looked up): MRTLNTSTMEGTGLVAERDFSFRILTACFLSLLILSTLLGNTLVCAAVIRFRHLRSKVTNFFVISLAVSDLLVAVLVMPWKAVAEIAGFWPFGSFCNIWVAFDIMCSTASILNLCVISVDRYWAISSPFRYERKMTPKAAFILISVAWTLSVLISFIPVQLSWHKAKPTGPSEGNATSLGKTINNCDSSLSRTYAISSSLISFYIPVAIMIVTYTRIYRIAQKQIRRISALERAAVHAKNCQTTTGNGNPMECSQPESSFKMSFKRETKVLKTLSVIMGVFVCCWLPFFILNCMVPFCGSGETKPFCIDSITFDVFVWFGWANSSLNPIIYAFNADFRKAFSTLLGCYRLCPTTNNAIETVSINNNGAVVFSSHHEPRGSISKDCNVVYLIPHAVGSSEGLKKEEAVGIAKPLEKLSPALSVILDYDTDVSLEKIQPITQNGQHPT

What is called AC50 is the concentration at which the activity in the assay is half-maximal.

Sequence of human Serotonin, 5-Hydroxytryptamine Receptor 5A (5HT5A), HTR5A (gene 3361) (P47898 whole entry, looked up): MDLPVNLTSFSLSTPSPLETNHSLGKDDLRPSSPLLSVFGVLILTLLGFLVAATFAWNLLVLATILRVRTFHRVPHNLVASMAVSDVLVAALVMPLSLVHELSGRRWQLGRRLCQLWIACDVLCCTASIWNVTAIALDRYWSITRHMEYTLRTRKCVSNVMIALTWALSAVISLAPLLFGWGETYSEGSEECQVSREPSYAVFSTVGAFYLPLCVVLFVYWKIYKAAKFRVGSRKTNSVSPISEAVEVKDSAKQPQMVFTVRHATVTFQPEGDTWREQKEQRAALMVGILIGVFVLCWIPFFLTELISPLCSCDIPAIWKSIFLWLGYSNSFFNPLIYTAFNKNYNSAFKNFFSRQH
Sequence of guinea pig Opioid, Kappa 1 Receptor (OpiateK), OPRK1 (gene 100135587) (P41144 whole entry, looked up): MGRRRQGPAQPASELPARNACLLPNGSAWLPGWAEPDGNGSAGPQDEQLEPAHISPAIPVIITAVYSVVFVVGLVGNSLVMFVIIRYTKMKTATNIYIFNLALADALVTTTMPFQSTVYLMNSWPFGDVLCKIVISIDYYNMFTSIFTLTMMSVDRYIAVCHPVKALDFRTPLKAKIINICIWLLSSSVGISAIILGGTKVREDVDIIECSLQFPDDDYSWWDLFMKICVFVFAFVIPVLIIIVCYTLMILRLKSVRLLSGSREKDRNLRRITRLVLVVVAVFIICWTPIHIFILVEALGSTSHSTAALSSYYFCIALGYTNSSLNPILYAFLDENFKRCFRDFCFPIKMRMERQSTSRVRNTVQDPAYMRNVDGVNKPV
Sequence of human Adenosine A1 Receptor (AdoRA1), ADORA1 (gene 134) (P30542 whole entry, looked up): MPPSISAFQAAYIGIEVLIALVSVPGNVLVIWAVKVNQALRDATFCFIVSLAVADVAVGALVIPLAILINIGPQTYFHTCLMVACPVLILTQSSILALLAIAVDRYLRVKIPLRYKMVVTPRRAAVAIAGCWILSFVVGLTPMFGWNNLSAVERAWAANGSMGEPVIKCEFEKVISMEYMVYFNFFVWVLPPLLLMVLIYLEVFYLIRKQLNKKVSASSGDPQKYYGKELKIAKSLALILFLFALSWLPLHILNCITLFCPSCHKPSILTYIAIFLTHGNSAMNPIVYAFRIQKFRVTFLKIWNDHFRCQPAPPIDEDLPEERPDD
Sequence of human Adenosine A2a Receptor (AdoRA2a), ADORA2A (gene 135) (P29274 whole entry, looked up): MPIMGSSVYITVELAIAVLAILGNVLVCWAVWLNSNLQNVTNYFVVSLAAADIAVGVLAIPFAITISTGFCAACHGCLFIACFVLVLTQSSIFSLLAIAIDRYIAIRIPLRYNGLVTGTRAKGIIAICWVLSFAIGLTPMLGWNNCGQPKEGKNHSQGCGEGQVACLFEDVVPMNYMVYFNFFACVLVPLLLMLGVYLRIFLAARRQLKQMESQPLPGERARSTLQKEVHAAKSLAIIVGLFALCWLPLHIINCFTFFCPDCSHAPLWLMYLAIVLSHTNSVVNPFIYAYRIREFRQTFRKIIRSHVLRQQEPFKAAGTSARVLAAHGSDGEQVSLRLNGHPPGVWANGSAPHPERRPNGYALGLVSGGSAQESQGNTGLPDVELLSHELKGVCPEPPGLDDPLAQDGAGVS
Sequence of guinea pig Leukotriene D4 Receptor (LTD4), CYSLTR1 (gene 100135514) (Q2NNR5 whole entry, looked up): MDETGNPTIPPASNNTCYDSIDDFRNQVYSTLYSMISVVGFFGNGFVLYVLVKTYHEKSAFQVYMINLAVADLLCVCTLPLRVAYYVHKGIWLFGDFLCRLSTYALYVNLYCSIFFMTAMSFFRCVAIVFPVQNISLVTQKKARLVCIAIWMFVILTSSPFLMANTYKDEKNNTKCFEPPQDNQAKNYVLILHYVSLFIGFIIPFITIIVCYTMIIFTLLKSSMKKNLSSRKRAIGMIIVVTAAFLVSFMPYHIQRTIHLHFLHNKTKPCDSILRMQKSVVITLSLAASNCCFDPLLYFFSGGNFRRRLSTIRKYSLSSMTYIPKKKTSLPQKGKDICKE
Sequence of human Serotonin, 5-Hydroxytryptamine Receptor 2A (5HT2A), HTR2A (gene 3356) (P28223 whole entry, looked up): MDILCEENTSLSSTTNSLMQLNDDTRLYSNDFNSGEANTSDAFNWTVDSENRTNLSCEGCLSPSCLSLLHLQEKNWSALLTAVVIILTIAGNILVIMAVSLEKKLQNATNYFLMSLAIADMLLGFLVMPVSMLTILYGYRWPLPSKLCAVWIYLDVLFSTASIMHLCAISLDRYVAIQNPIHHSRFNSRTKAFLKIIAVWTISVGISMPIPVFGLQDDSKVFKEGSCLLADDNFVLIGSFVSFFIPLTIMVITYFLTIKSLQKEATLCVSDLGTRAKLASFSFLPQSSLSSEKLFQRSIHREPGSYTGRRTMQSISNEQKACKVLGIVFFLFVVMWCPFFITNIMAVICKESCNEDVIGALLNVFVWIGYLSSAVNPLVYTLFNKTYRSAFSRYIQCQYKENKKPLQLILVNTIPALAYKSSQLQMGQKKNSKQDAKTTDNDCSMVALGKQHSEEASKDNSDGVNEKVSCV

Take `Cc1cc(F)ccc1-c1cc(N2CC[C@@H](O)[C@H]2CO)ncc1N(C)C(=O)C(C)(C)c1cc(C(F)(F)F)cc(C(F)(F)F)c1`: in assay [1], the call was inactive. In addition, the AC50 in [2] was 7.83 µM (active); in assay [3], 11.7 µM (active); in [4], 20.4 µM (active); in assay [5] it was 2.69 µM (active); in assay [6], 20.4 µM (active).
Regarding `CN(C[C@@H](CC[N+]12CCC(C3CCCCC3)(CC1)CC2)c1ccc(Cl)c(Cl)c1)C(=O)c1cc(C(F)(F)F)cc(C(F)(F)F)c1`, the AC50 in [7] was 36.7 µM (active); in [8] it was 0.166 µM (active); in [3], 10.5 µM (active); in assay [4] it was 16.7 µM (active); in assay [5], 1.53 µM (active).
With `O=C(O)Cn1c(=O)n(Cc2ccc(Br)cc2F)c(=O)c2ccc(Cl)cc21`, the compound was classed as inactive in [7].
For the compound `COc1ccc2cc(S(=O)(=O)N[C@H](CC(=O)N[C@H](Cc3ccc(CN4[C@H](C)CCC[C@@H]4C)cc3)C(=O)N(C)C(C)C)c3ccc4c(c3)OCO4)ccc2c1`, the AC50 was 37.5 µM (active) in assay [7]; 10.7 µM (active) in assay [9]; 7.94 µM (active) in assay [10]; 5.48 µM (active) in assay [11]; 0.548 µM (active) in assay [12]. The outcome in assay [2] and in [5] was inactive.
Regarding `Clc1cc(Cl)c2c(c1)N=C1CCCCCN1C2`, the AC50 in [11] is 6.74 µM (active); in [12], 10.5 µM (active).
As to `O=C(O)Cc1cc(I)c(Oc2ccc(O)c(I)c2)c(I)c1`, the AC50 in assay [8] was 0.623 µM (active). The outcome in assay [2] and in assay [4] was inactive.
Consider `c1ccc(C[n+]2cccc3ccccc32)cc1`, for which the AC50 is 8.25 µM (active) in assay [11] and 11.8 µM (active) in assay [12].
Consider `NCc1cccc(C2CCN(C(=O)c3ccc(C#Cc4ccccc4F)o3)CC2)c1`, for which the AC50 in assay [9] is 25 µM (active); in assay [11], 9.09 µM (active); in [2] it was 18.4 µM (active); in assay [12], 25 µM (active); in assay [3] it was 8.69 µM (active); in assay [4] it was 15.8 µM (active). Moreover, the AC50 in assay [5] was 6.87 µM (active).
For `Cc1cc2c(cc1C(F)(F)F)N(C(=O)Nc1ccc(Oc3cccnc3C)nc1)CC2`, the compound was classed as inactive in assay [11] and in [5]. Also, the results for the AC50 in assay [2] and in [3] were 4.76 µM (active) and 2.91 µM (active), respectively.
Consider `Cc1oc2c(NC(=O)c3c(Cl)cccc3Cl)cccc2c1C(C)(C)O`, for which the AC50 in assay [13] was 25 µM (active). Moreover, the call in [4] was inactive.
In the case of `CCCCCCCCCC(=O)O`, the call in assay [14], in [8], in assay [4], in assay [5] and in assay [6] was inactive.
On to `CC1(C)NC(=O)N(c2ccc([N+](=O)[O-])c(C(F)(F)F)c2)C1=O`, for which, in [14], the half-maximal activity concentration (AC50) was 9.79 µM (active).
For `COc1cccc([C@H](O)C2CCN(CCc3ccc(F)cc3)CC2)c1OC`, the AC50 in assay [15] was 5.96 µM (active); in [13], 5.41 µM (active); in [12], 12.1 µM (active); in assay [5] it was 0.395 µM (active). Besides, the compound was called inactive in [4].
Take `CCCCCCCC[Si](OCC)(OCC)OCC`: the outcome in assay [12] was inactive.
Turning to `C[C@]12CC[C@@H]3c4ccc(O)cc4CC[C@H]3[C@@H]1CC[C@H]2O`, in assay [3], the AC50 is 25 µM (active).
